Drawing on PubChem BioAssay AID1159580 (chemical genetic matrix, 2015), this text covers normalized growth for two compounds.

About 2,000 (36%) of roughly 5,500 compounds were called active. About 18% were inconclusive and are not listed. This is one part of the list. Unmarked numbers belong to inactive results. Cut-off read from the data, not from the text of the source: active = normalized growth mostly below about 0.91 (no sharp cut-off); inconclusive = no clear call, values can overlap the other calls; inactive = mostly above about 0.92.

The assay is described as follows: chemical genetic growth profiling, strain panel (AID 1159580).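 Note: tested at 20 µM; growth read once vehicle control cultures reached saturation at 30 °C; 1 = growth at the plate median or of vehicle wells; lower values mean less growth of the strain.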 Particulars: S. cerevisiae deletion strains, growth OD.
The mark [1] stands for this setting: locus YAL040C, strain CLN3, hits give low values.
The mark [2] stands for this setting: locus YCL061C, strain MRC1 (second series), hits give low values.
The mark [3] stands for this setting: locus YDR150W, strain NUM1, hits give low values.
[4] abbreviates: locus YDR363W, strain ESC2, hits give low values.
Where [5] appears, read: locus YER002W, strain NOP16, hits give low values.
Setting [6] is: locus YMR263W, strain SAP30, hits give low values.
Setting [7] is: locus YMR307W, strain GAS1, hits give low values.
The mark [8] stands for this setting: locus YNL175C, strain NOP13, hits give low values.
Where [9] appears, read: locus YNL197C, strain WHI3, hits give low values.
Where [10] appears, read: locus YNL224C, strain SQS1, hits give low values.
Where [11] appears, read: locus YOR083W, strain WHI5 (second series), hits give low values.

With `CC(N)(C(=O)O)c1ccc(C(=O)O)cc1` (stereo not drawn), the normalized growth (locus YAL013W, strain DEP1, hits give low values) is 1.01; the normalized growth under setting [1] was 1.12 [resistant] (active); the normalized growth under setting [2] is 1.01; the normalized growth under setting [3] is 0.998; the normalized growth under setting [4] was 1.03; the normalized growth under setting [5] was 0.995. The normalized growth is 1.01 (locus YGR229C, strain SMI1, hits give low values); 0.996 under setting [6]; 1 under setting [7]; 1 under setting [8]; 1.02 under setting [9]; 1 under setting [10]. For the same compound, the normalized growth under setting [11] is 1.02.
`C/C(=C\c1ccc(C(=O)O)cc1)c1ccc2c(c1)C(C)(C)CCC2(C)C`: the normalized growth is, setting by setting: under setting [1], 1.04; under setting [2], 1.02; under setting [3], 1.01; under setting [4], 1.02; under setting [5], 1; (locus YJR075W, strain HOC1, hits give low values) 1.01. Besides, the normalized growth under setting [6] was 1.01; the normalized growth under setting [7] is 1.02; the normalized growth (locus YNL128W, strain TEP1, hits give low values) was 0.994; the normalized growth under setting [8] is 0.994; the normalized growth under setting [9] was 0.965; the normalized growth under setting [10] was 1. Further, the normalized growth was 1.03 (locus YNL322C, strain KRE1, hits give low values); 1.01 under setting [11]; 1.01 (locus YPL241C, strain CIN2, hits give low values).
